Screening data deposited in PubChem BioAssay by The Scripps Research Institute Molecular Screening Center.
Hits are enriched below; roughly 3.4% of the tested compounds scored in any of these assays.
TEAD-YAP block = TEAD-YAP interaction inhibition | HEK-TIYL cells, TEAD-Gal4/YAP UAS-luciferase luminescence | inhibition, % at 9.12 µM | 1.4% of 640,000 active | AID 1259422; in the data active means inhibition above about 32%
MITF primary = human MITF inhibition, primary screen; AID 1259374; 0.91% of 650,000 active; inhibition, % at 2.6 µM; AlphaScreen MITF homodimerization, bead proximity signal; O75030; in the data active means inhibition above about 50%
Target sequence (O75030 whole entry, looked up): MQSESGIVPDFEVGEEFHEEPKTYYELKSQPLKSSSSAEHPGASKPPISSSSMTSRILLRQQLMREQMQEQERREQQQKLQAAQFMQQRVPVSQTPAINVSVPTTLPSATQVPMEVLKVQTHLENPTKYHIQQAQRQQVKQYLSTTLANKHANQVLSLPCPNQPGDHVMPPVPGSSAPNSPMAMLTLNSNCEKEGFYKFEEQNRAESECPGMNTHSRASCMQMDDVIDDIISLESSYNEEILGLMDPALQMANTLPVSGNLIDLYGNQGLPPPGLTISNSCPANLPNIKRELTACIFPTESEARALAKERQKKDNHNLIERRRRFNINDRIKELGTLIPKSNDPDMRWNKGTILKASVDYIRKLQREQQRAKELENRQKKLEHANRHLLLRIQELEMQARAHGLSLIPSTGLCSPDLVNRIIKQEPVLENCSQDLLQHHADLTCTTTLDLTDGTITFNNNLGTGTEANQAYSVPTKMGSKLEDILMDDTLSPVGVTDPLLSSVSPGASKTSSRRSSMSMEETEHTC
FBW7 activator = activators of human E3 ligase FBW7; normalized activity (activation), % at 26.1 µM; AlphaScreen FBW7–phospho-cyclin E peptide binding, activator screen; 0.13% of 650,000 active; Q969H0; in the data active means normalized activity above about 1.9%;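 further: purified mutant Fbw7 with reduced substrate affinity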
GPR151 ag = activates the human receptor GPR151 | Q8TDV0 | 1% of 650,000 active | activation, % at 11.2 µM | PathHunter beta-arrestin GPR151 cells, luminescence; in the data active means activation above about 4.9%
GPR151 conf act = confirmation of human GPR151 activators. shares compounds with GPR151 ag. activation, % at 11.2 µM. GPR151 PathHunter beta-arrestin cells, luminescence, 90 min; % of EA-reagent control over plate median. AID 1508609. 6,700 tested, under 10 active;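 active means mean percent activation across replicates above the confirmation screen cutoff of 4.91%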
GPR119 ag = activates human GPR119 in a GPR151 counter-screen. shares compounds with GPR151 ag. GPR119 PathHunter beta-arrestin cells, luminescence, 90 min; 0 = compound-well median, 100 = enzyme-acceptor control. activation, % at 11.2 µM. 0.3% of 6,700 active. AID 1508611;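 active means mean percent activation in the counterscreen above 29.09%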;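 further: counterscreen on off-target GPR119 to flag nonselective hits from the GPR151 activator screen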
A number is an active result; 0 = inactive; - = not tested or not shown.

SMILES	TEAD-YAP block	MITF primary	FBW7 activator	GPR151 ag	GPR151 conf act	GPR119 ag
N#CC1=C(N)Oc2n[nH]c(-c3cccs3)c2C1c1ccc(F)cc1 (configuration not stated)	0	0	0	0	-	-
O=C1N[C@@H](Cc2cnc[nH]2)C(=O)N2CCN(Cc3cnn(-c4cccc(F)c4)c3)C[C@H]12	0	0	0	0	-	-
CCOC(=O)C1=C(C)N=c2s/c(=C\c3ccc(OC)c(OC)c3)c(=O)n2C1c1ccc(OC)cc1 (configuration not stated)	0	0	0	0	-	-
COCC(C)NC(=O)c1ccc(OC2CCN(Cc3ccccn3)CC2)cc1 (configuration not stated)	0	0	0	5.8	0	0
Cc1cccc(CNC(=O)C2CC23CCN(Cc2ccc(C#CC(C)(C)O)cc2)CC3)n1 (configuration not stated)	0	0	0	0	-	-
Cc1ccc(C2=CC(c3ccc(F)c(Br)c3)n3ncnc3N2)cc1 (configuration not stated)	0	0	0	0	-	-
COCCN1C(=O)CC[C@@]23C1=NC(C(=O)OC)=C(C(=O)OC)[C@@H]2N(Cc1ccccc1)c1ccccc13	-	0	0	0	-	-
O=C(Nc1nc(-c2cc3ccccc3oc2=O)cs1)c1ccc(S(=O)(=O)N2CCc3ccccc32)cc1	0	0	0	5.0	0	0
CCc1cc2c(=O)c(-c3ccc4c(c3)OCO4)coc2cc1OC(C)=O	0	0	0	0	-	-
COCCNC(=O)NC(=O)COC(=O)c1cc2ccccc2cc1O	0	0	0	0	-	-
Cc1cccc(NC(=O)c2ccc(F)c(S(=O)(=O)N3CCC(C)CC3)c2)c1	0	0	0	0	-	-
CCc1nnc(NC(=O)C2(c3cccc(F)c3)CCCC2)s1	0	0	0	5.2	0	0
COCCCn1c(-c2ccc(F)cc2)nc2c(c(=O)c3ccccc3n2C)c1=O	0	0	0	5.9	0	0
O=c1cc(-c2ccccc2[N+](=O)[O-])nc(-c2ccco2)o1	0	0	0	7.3	0	0
Cn1cc(CN2CCOCC2)c(-c2ccc3c(c2)OCCO3)n1	0	0	0	9.2	0	0
O=C(N/N=C/c1c(O)ccc2ccccc12)c1c[nH]c2ccccc12	0	0	0	0	-	-
CSc1cccc(NC(=O)CN(c2ccc3c(c2)OCO3)S(C)(=O)=O)c1	0	0	0	0	-	-
CSc1ccc(S(=O)(=O)N2CCN(Cc3ccccc3)CC2)cc1	0	0	0	0	-	-
COc1ccc(S(=O)(=O)NC(C)C(N)=O)cc1 (configuration not stated)	0	0	0	6.0	0	0
Nc1nonc1-n1nnc(C(=O)N/N=C/c2ccc(F)cc2)c1-c1ccccc1	0	0	0	0	-	-
CCn1c(CCNC(=O)C(C)(C)C)nc2ccccc21	0	0	0	6.7	0	0
CC(=O)Nc1cccc(-c2csc(Nc3ccc(C)cc3)n2)c1	0	0	0	10	0	0
COc1ccc(NC(=O)CN2C(=O)CCC2=O)c([N+](=O)[O-])c1	0	0	0	0	-	-
COc1cccc2cc(C(=O)Nc3ccc(F)cc3)/c(=N/c3sc4c(c3C#N)CCCC4)oc12	0	0	0	0	-	-
O=C(NC(=O)c1ccc(Cn2cc(C(F)(F)F)ccc2=O)cc1)Nc1cccnc1	0	0	0	5.2	0	0
SMILES	TEAD-YAP block	MITF primary	FBW7 activator	GPR151 ag	GPR151 conf act	GPR119 ag
COc1ccccc1CNC(=O)CC1C(=O)NCCN1CCC(C)C (configuration not stated)	0	0	0	5.8	0	0
CC(C)N1CCN(Cc2ccc(OCCO)cc2)CC1CCO (configuration not stated)	0	0	0	5.2	0	0
O=C(NCc1ccccc1)c1ccccc1Nc1ccnc(Nc2ccc(N3CCOCC3)cc2)c1	37.2	0	0	10.6	0	0
COc1ccc(Cl)cc1C(=O)Nc1c2c(nn1-c1ccccc1C)CS(=O)(=O)C2	0	0	0	0	-	-
CCc1ccccc1NC(=S)Nc1nc2ccc(F)cc2s1	46	0	0	5.5	0	0
COc1ccc(CN2CCN(Cc3cccc(Br)c3)CC2)cc1OC	0	0	0	0	-	-
Cc1cc(Nc2ccc(Oc3ccccc3)cc2)nc(Nc2ccccn2)n1	0	0	0	5.9	0	0
O=C(CSc1nnc(-c2cccnc2)n1C1CCCCC1)Nc1ccc(F)cc1	0	0	0	0	-	-
C=CCNC(=O)c1cc(I)ccc1NC(=O)c1cccnc1	0	0	0	5.7	0	0
